Experiment [1] is described as follows: AP1 Signaling Pathway (AID 357).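 Note: ME-180 reporter cells stimulated with EGF at its EC50 level; % is set by controls: 0 for no effect and ±100 for the full control effect.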 To be noted: ME-180 AP-1-bla reporter, EGF-induced, beta-lactamase ratio, 5 h; at 17.2 µM (top of the series) unless noted. The gist of the method: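 First, ME-180 AP-1-bla cells were cultured overnight at 37 °C in low-serum Opti-MEM. Next, titrated compounds with EC50 EGF were incubated 5 hours. Finally, CCF4 was added for 2.5 hours and the 460/530 nm ratio recorded.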

Experiment [2] in a line: NFAT Signaling Pathway (AID 444).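 Note: carbachol stimulus at about its EC50 of 1 µM final; % is set by controls: 0 for no effect and ±100 for the full control effect.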 As to conditions: Jurkat NFAT-bla M1, carbachol, beta-lactamase ratio, 5 h; at 17.2 µM (top of the series) unless noted. The gist of the method:
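Jurkat cells with NFAT-driven β-lactamase reporter and co-expressed M1 receptor, stimulated with carbachol (final 1 uM, ~EC50), compound titration, 5 h at 37 °C. CCF4 loaded 1 h at RT; 460/530 nm ratio gave %activity and AC50.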

Experiment [3] deals with Glucocorticoid receptor (Homo sapiens) (UniProt P04150). In words: GR-GFP Redistribution (AID 450;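 active = compounds whose dose series gives a full or clear partial fitted curve of increased nuclear translocation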; note: potency is the fitted concentration of half-maximal effect). To be noted: U2OS GR-GFP nuclear translocation, laser cytometry, 2 h.
Glucocorticoid receptor (Homo sapiens), sequence (P04150 whole entry, looked up, the tested form may be a part): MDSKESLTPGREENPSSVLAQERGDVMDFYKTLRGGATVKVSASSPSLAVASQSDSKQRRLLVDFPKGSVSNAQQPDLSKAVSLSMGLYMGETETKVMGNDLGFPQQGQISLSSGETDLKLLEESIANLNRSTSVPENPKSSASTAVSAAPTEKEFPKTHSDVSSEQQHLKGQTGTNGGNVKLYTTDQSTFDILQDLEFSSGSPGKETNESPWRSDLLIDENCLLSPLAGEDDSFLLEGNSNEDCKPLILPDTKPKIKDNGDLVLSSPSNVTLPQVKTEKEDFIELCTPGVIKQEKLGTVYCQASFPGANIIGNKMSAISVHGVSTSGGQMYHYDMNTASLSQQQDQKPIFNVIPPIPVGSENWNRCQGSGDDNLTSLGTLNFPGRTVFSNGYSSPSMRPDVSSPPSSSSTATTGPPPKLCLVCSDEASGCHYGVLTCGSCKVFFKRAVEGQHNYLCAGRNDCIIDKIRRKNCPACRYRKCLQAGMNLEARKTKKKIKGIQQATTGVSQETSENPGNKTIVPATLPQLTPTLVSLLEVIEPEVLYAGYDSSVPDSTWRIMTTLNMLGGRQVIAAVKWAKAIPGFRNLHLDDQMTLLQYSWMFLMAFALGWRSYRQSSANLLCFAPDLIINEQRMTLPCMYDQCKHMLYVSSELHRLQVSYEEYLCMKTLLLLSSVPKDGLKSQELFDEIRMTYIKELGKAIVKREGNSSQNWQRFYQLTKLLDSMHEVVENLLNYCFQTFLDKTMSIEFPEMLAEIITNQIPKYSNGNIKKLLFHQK
For experiment [4] the target is unchanged. Briefly: GR-EFC Redistribution (AID 451; calls by dose curve; note: potency is the fitted concentration of half-maximal effect). To be noted: CHO-K1 GR-EFC translocation, beta-gal luminescence, 2 h. The gist of the method: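 CHO-K1 cells expressing nuclear EA and GR-ED fragments of b-gal; compounds titrated up to 46 uM final, 2 h at 37 C. GR nuclear translocation read as complemented b-gal luminescence after 1 h RT detection.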
Experiment [5] concerns the target 3',5'-cyclic-AMP phosphodiesterase 4B (Homo sapiens) (UniProt Q07343). Briefly: qHTS Assay for Inhibitors of PDE-IV (AID 607; active = well fitted activation curve with a large enough effect in the main read-out, with a control signal flat, not every such curve was filed as active; note: % of control where 0% means no effect). To be noted: HEK293 ACTOne CNG channel cells, membrane potential fluorescence; series mostly up to 22.9 µM. The gist of the method:
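The readout is membrane depolarisation from a cAMP-sensing CNG channel, detected with a potential dye at ex 535/em 590. Cells were HEK293-derived (endogenous PDE-IV) at 1000 cells/well, titrated up to 22.9 uM final.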

The target in experiment [6] is Guanine nucleotide-binding protein G(i) subunit alpha-1 (Homo sapiens) (UniProt P63096). Briefly: qHTS Assay for Inhibitors of RGS12 GoLoco Motif Activity (Green Fluorophore) (AID 879; active = well fitted curve in the direction sought with a large enough effect; an effect the other way counts as inactive or inconclusive;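 note: 0% = labeled peptide with Gαi1 and full inhibition = labeled peptide alone without protein; negative values mean loss of peptide binding seen as reduced polarization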). To be noted: Galphai1/FITC-RGS12 GoLoco peptide, fluorescence polarization; series mostly up to 57.1 µM. The procedure, abridged: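 A drop in FITC polarization marked displacement of the FITC-tagged RGS12 GoLoco peptide (10 nM) from Gαi1 (50 nM). Compounds were incubated 10 min at room temperature in Tris pH 7.5 buffer containing 150 mM NaCl, 0.1 mM GDP and 0.05% NP40; unlabeled peptide titration served as control.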
Guanine nucleotide-binding protein G(i) subunit alpha-1 (Homo sapiens), sequence (P63096 whole entry, looked up): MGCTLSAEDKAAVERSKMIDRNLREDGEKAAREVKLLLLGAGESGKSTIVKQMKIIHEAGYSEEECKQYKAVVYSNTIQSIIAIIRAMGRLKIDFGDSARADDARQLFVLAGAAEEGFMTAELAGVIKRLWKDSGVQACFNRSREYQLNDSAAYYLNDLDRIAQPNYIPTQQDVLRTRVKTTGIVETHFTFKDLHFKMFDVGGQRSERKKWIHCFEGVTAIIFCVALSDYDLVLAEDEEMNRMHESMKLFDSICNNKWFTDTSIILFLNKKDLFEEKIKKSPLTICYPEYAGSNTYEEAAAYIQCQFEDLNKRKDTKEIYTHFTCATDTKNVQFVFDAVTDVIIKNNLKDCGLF
In general terms: In qHTS, concentration-response curves come from the screen itself.

The target in experiment [7] is Cytochrome P450 3A4 (Homo sapiens) (UniProt P08684). In words: qHTS Assay for Activators of Cytochrome P450 3A4 (AID 885; active = well fitted curve in the direction sought with a large enough effect; an effect the other way counts as inactive or inconclusive; note: nearly all actives have a fitted effect of over 65% in size). To be noted: recombinant CYP3A4, Luciferin-PPXE luminescence, 60 min; series mostly up to 57.1 µM. The procedure, abridged:
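Activators are scored by enhanced luminescence from CYP3A4 conversion of luciferin-PPXE (25uM, equal to KM) to luciferin, after 60 min at RT with an NADPH-regenerating system.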

Experiment [8] in a line: qHTS Assay for Identification of Small Molecule Agonists for Thrombopoietin (TPO) Signaling Pathway (AID 917; active = well fitted curve in the direction sought with a large enough effect; an effect the other way counts as inactive or inconclusive; note: % is set by controls: 0 for no effect and ±100 for the full control effect). As to conditions: TPO signaling pathway reporter cells, agonist qHTS; series mostly up to 38.5 µM. The gist of the method: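 Luciferase reporter (Glycoprotein IIb promoter) in IL-3-deprived Ba/F3 cells carrying human TPO receptor; compounds co-added with 26 pM TPO, incubated 24 h, 37 C. Steadylite luminescence measured after 10 min.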

Experiment [9] has as its target Muscarinic acetylcholine receptor M1 (Rattus norvegicus) (UniProt P08482). In words: qHTS Assay for Antagonists of Acetylcholine Muscarinic M1 Receptor: Measurement of IP-One Response (AID 944; active = well fitted curve in the direction sought with a large enough effect; an effect the other way counts as inactive or inconclusive; note: nearly all actives have a fitted effect of over 75% in size). As to conditions: CHO-M1 cells, IP-One HTRF, antagonist mode; series mostly up to 46.1 µM. The gist of the method: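 Antagonist mode with rat M1 receptor transfected into CHO cells. Compound is added first for 10 min, carbachol at its EC80 follows for 30 min, and lysis reagents then allow TR-FRET detection of accumulated IP1.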

In experiment [10] the target is Pyruvate kinase (Leishmania mexicana) (UniProt Q27686). Briefly: qHTS Validation Assay for Inhibitors of Leishmania Mexicana Pyruvate Kinase (AID 945; active = well fitted curve in the direction sought with a large enough effect; an effect the other way counts as inactive or inconclusive;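 note: 0% = DMSO only neutral control wells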). To be noted: purified L. mexicana pyruvate kinase, enzyme activity, E451W mutant enzyme; series mostly up to 57.5 µM. The gist of the method:
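Eight-point qHTS titrations; enzyme 0.2 nM LmPYK (E451W mutant); substrates 0.5 mM PEP, 0.1 mM ADP; 7 mM MgCl2; 1 h room temperature; PKLight luminescence normalized to neutral control.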

Experiment [11] addresses Pyruvate kinase PKM (Homo sapiens) (UniProt P14618). In words: qHTS Assay for Activators of Human Muscle Pyruvate Kinase (AID 954; active = well fitted curve in the direction sought with a large enough effect, not every such curve was filed as active;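 note: 0% = uninhibited enzyme and -100% = no enzyme or full thiadiazolimine inhibition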). To be noted: purified human muscle pyruvate kinase, luciferase-coupled luminescence, 1 h; series mostly up to 57.5 µM. The gist of the method:
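PKM2, human, >95% pure, 0.1 nM; PEP 0.5 mM (Km), ADP 0.1 mM; 50 mM imidazole pH 7.2, 50 mM KCl, 0.01% Tween 20, 0.05% BSA; 1 h RT; luciferase luminescence readout.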

In experiment [12] the target is Alpha-galactosidase (Coffea arabica) (UniProt Q42656). In words: Counterscreen for Glucocerebrosidase Inhibitors: qHTS Assay for Coffee Bean alpha-Galactosidase at pH 4.5 (AID 957; active = well fitted curve in the direction sought with a large enough effect; an effect the other way counts as inactive or inconclusive;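 note: plate controls were enzyme alone for no effect and no enzyme for full effect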). To be noted: purified coffee bean alpha-galactosidase, fluorogenic substrate; series mostly up to 76.9 µM. The procedure, abridged: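 Enzyme is added first (2 nM final), then compounds titrated from 0.7 nM to 77 uM, then 80 uM 4-methylumbelliferyl alpha-D-galactopyranoside; after 20 min at room temperature a pH 10 NaOH/glycine stop precedes fluorescence reading at 365/440 nm.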
Alpha-galactosidase (Coffea arabica), sequence (Q42656 whole entry, looked up): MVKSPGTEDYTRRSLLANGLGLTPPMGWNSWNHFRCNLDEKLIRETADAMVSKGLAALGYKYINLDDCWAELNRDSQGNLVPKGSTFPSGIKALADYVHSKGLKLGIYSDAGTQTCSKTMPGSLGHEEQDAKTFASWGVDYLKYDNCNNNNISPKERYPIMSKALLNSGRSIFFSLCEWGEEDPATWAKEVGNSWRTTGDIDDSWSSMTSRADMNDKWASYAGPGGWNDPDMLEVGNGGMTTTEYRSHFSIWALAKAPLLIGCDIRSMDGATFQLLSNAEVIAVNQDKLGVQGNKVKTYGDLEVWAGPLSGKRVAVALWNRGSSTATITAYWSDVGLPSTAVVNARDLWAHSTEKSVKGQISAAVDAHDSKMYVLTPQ
Background: A counterscreen serves to expose hits that act by an unwanted route or on another target.

In experiment [13] the target is alpha-glucosidase (Oryza sativa, rice) (UniProt Q653V4). Briefly: Counterscreen for Glucocerebrosidase Inhibitors: qHTS Assay for Rice alpha-Glucosidase at pH 5.0 (AID 997; active = well fitted curve in the direction sought with a large enough effect; an effect the other way counts as inactive or inconclusive;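 note: 0% = full activity with enzyme and -100% = basal without enzyme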). To be noted: rice alpha-glucosidase enzyme activity; series mostly up to 76.9 µM. The gist of the method: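 Endpoint fluorogenic assay at pH 5.0: compounds (0.7 nM to 77 uM) titrated against 4 nM rice enzyme and 400 uM 4-MU-alpha-glucoside for 20 min at room temperature; NaOH/glycine stop, read ex 365/em 440 nm, Hill-fitted AC50.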

Experiment [14] concerns the target Alpha-galactosidase (Coffea arabica) (UniProt Q42656). In words: Counterscreen for Glucocerebrosidase Inhibitors: qHTS Assay for Coffee Bean alpha-Galactosidase at pH 5.9 (AID 998; active = well fitted curve in the direction sought with a large enough effect; an effect the other way counts as inactive or inconclusive;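 note: plate controls were uninhibited enzyme for no effect and no-enzyme basal signal for full effect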). To be noted: coffee bean alpha-galactosidase enzyme assay; series mostly up to 76.9 µM. The gist of the method:
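Enzyme 2 nM + cpd (0.7 nM–77 uM titration) + 4-MU-alpha-Gal 80 uM, pH 5.9 citrate/Tween-20, RT 20 min, NaOH/glycine stop pH 10, fluor 365/440. Normalized to no-enzyme and full-activity controls; Hill-fit AC50.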

A short description of experiment [15]: Stat Signaling Pathway (AID 446).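 Note: ME-180 cervical cancer cells given 40 pM IL-6 alongside compound; SIE-controlled beta-lactamase reporter measured as 460/530 nm FRET emission ratio; % is set by controls: 0 for no effect and ±100 for the full control effect.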 To be noted: ME-180 (cervical carcinoma) SIE beta-lactamase reporter, IL-6 stimulated, 5 h; series mostly up to 17.2 µM. The procedure, abridged: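 Emission at 460 and 530 nm (excitation 405 nm) reports SIE-controlled beta-lactamase in ME-180 cells. Cells received compound with 40 pM IL-6 for 5 hrs at 37 C; data scaled between 300 pM IL-6 and 125 nM JAK-inhibitor controls.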

Experiment [16] concerns the target Mitogen-activated protein kinase 10 (Mus musculus) (UniProt Q61831). Briefly: JNK3 AlphaScreen Assay (AID 530). To be noted: JNK3 lysate, c-Jun phosphorylation; series mostly up to 57.1 µM. The procedure, abridged: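 Activity was read by AlphaScreen after JNK3-containing HepG2 lysate (cytokine pre-activated) phosphorylated biotinylated GST-cJun with 10 uM ATP at room temperature. Phospho-Ser73 cJun antibody with Protein-A acceptor beads provided detection.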
On the technique in general: In Alpha technology, singlet oxygen from a donor bead excites a nearby acceptor bead.

The target of experiment [17] is Ubiquitin carboxyl-terminal hydrolase 1 (Homo sapiens) (UniProt O94782). In words: Inhibitors of USP1/UAF1: Pilot qHTS (AID 504865; active = well fitted curve in the direction sought with a large enough effect; an effect the other way counts as inactive or inconclusive;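 note: rhodamine fluorescence freed from ubiquitin-rhodamine substrate followed over time; top concentration of the series differs between compounds; % is set by controls: 0 for no effect and ±100 for the full control effect; nearly all actives have a fitted effect of over 35% in size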). To be noted: purified USP1/UAF1, Ub-rhodamine cleavage fluorescence; series mostly up to 114 µM. The gist of the method: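 Deubiquitinase activity followed as kinetic rhodamine fluorescence release from 150 nM Ub-Rho. 1 nM USP1/UAF1 with compound, after 15 min room-temperature preincubation, in HEPES pH 7.8 buffer containing TCEP, EDTA, BSA and Tween-20.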
Ubiquitin carboxyl-terminal hydrolase 1 (Homo sapiens), sequence (O94782 whole entry, looked up): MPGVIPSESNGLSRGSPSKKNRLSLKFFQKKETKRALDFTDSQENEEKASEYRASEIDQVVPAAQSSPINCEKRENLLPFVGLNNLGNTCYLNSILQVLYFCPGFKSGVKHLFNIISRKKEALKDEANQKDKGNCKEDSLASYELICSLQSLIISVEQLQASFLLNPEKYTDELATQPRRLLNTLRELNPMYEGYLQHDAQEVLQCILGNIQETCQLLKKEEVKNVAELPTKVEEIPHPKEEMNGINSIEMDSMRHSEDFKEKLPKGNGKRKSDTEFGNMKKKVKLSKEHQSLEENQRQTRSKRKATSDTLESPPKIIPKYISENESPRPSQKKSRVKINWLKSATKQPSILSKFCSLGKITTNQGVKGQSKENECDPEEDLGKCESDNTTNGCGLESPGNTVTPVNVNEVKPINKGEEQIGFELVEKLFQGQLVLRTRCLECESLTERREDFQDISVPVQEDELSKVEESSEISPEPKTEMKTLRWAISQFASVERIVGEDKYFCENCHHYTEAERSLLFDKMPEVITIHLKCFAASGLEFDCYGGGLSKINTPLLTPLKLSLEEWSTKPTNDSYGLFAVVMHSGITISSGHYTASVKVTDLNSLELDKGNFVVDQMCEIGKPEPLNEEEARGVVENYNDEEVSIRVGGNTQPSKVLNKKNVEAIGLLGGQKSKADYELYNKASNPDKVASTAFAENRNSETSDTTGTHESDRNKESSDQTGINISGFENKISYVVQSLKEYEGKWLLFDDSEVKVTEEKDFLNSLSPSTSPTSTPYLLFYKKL

Experiment [18] is described as follows: qHTS Assay for Identification of Small Molecule Antagonists for NFkB Signaling Pathway (AID 895; active = well fitted inhibition curve with a large enough effect in the signal ratio, with a control signal flat, not every such curve was filed as active; the % refers to the signal ratio; note: % is set by controls: 0 for no effect and ±100 for the full control effect). To be noted: NFkB beta-lactamase reporter cells, FRET ratio 460/530; series mostly up to 38.3 µM. The gist of the method:
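ME-180 NFkB-bla cells (beta-lactamase under NFkB response element), plated overnight, treated with compound then 10 pM TNF alpha (about EC50) for 5 hrs at 37 C. LiveBLAzer FRET read at 460/530 nm emission, 405 nm excitation.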

The target of experiment [19] is Muscarinic acetylcholine receptor M1 (Rattus norvegicus) (UniProt P08482). Briefly: qHTS Assay for Antagonists of Acetylcholine Muscarinic M1 Receptor: Kinetic Measurement of Intracellular Calcium Response (AID 943; active = well fitted curve in the direction sought with a large enough effect; an effect the other way counts as inactive or inconclusive;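 note: Fluo-4 calcium signal as peak divided by basal fluorescence over 4 min; nearly all actives have a fitted effect of over 75% in size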). To be noted: M1-expressing cells, kinetic intracellular calcium fluorescence; series mostly up to 35.3 µM. The gist of the method:
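Antagonism is measured as inhibition of the carbachol-evoked calcium rise in CHO cells transfected with rat M1. Cells are dye-loaded, exposed to compound for 10 min, then stimulated with 100 nM carbachol (EC80).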

Values without a mark were called inactive. Records with an inconclusive call do not appear. Active and inactive are the calls of the source. Unless noted, calls come from the whole dose curve; as a rule, active = well fitted curve in either direction with a large enough effect (not every such curve was filed as active); inconclusive = small, poorly fitted or top-dose-only effect, or another doubt; inactive = flat fitted curve, though single readings scatter.

3',5'-cyclic-AMP phosphodiesterase 4B (Homo sapiens), sequence (Q07343 whole entry, looked up): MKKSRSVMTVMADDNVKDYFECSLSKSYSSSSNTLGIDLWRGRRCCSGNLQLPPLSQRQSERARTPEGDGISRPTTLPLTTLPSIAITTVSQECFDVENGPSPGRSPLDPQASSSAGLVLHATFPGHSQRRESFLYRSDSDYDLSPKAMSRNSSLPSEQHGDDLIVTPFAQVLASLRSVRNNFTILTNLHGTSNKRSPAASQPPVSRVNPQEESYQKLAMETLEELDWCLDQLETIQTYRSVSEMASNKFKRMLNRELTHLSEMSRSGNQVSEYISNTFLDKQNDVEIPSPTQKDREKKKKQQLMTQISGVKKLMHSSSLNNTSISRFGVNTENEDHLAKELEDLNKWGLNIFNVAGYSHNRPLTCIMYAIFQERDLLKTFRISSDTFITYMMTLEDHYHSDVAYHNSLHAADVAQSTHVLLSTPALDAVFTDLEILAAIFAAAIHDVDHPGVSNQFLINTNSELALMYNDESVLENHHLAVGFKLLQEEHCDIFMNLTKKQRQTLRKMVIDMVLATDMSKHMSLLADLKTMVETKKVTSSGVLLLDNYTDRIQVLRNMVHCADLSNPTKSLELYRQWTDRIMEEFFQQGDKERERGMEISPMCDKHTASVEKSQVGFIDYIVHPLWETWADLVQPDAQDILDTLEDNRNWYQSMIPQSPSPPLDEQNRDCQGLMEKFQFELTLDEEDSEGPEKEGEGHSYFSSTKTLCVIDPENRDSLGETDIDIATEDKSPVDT
Muscarinic acetylcholine receptor M1 (Rattus norvegicus), sequence (P08482 whole entry, looked up): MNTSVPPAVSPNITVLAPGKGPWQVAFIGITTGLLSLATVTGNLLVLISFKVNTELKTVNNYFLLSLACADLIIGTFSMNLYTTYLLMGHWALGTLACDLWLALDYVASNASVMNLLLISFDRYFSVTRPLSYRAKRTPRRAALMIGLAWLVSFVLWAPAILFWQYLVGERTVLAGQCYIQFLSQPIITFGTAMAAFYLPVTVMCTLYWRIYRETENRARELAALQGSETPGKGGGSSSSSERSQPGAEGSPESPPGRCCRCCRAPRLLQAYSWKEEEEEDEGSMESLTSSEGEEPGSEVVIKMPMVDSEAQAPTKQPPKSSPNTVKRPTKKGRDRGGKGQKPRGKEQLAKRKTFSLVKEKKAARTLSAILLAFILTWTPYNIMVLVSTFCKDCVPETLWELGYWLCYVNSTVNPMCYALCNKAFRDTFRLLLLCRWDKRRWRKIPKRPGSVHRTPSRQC
Pyruvate kinase PKM (Homo sapiens), sequence (P14618 whole entry, looked up): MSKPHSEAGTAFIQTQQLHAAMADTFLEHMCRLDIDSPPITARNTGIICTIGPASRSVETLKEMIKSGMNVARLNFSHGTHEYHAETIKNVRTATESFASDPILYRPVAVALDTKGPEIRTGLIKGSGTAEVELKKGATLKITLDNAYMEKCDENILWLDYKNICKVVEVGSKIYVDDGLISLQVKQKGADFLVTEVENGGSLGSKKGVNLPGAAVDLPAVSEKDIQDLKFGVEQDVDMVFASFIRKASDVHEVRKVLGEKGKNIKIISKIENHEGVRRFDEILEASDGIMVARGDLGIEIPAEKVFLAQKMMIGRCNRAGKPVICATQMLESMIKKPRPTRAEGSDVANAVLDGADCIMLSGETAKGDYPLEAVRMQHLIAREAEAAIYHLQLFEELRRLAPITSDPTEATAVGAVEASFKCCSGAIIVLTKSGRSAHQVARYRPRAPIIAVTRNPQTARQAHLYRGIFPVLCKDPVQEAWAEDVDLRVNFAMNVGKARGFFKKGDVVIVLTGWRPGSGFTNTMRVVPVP
Pyruvate kinase (Leishmania mexicana), sequence (Q27686 2-499 E452W): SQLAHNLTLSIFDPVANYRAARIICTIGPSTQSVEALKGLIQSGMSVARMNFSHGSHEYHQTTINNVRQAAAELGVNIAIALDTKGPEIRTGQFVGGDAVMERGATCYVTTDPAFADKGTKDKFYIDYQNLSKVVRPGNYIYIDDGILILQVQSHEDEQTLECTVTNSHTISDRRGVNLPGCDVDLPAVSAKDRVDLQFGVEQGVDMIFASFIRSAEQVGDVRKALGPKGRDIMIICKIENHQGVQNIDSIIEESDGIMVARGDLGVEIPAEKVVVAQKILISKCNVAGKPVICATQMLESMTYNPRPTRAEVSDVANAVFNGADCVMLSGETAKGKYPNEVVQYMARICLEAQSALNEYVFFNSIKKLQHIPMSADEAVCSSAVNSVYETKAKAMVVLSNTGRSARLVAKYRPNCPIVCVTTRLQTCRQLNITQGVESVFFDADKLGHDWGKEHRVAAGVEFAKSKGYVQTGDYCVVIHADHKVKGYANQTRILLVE
Cytochrome P450 3A4 (Homo sapiens), sequence (P08684 whole entry, looked up): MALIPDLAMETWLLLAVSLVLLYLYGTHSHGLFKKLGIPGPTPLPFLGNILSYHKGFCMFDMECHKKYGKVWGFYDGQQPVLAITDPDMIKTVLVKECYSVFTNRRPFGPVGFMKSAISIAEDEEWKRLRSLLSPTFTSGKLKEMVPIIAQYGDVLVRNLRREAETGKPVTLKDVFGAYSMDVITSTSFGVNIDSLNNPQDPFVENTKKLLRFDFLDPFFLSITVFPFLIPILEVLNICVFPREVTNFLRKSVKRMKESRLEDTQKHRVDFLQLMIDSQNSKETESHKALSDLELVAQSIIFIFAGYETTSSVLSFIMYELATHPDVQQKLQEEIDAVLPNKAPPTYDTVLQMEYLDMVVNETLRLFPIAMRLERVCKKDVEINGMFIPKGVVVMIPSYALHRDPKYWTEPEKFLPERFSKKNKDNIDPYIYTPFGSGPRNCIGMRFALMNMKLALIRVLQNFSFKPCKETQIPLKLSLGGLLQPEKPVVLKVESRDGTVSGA

On to `C[C@H](N)c1cccc(Cl)c1Cl`, for which the activity change, negative = inhibition in [1] is 19.1% [at 38 µM]; in [2], 7.99% [at 38 µM]. The Potency in experiment [3] and in [4] was above 46 µM in each case. For the same molecule, the result in [5], in experiment [8], in [11], in experiment [12], in [13] and in experiment [14] was inactive. The Potency result in experiment [6], in [7], in experiment [9] and in experiment [10] was “inactive” in each case.

Consider `COC(=O)C(O)(c1ccc(NC(=O)c2ccco2)c(OC)c1)C(F)(F)F` (stereo not drawn), for which the activity change, negative = inhibition is -12.5% in experiment [1] and 4.31% in [2]. Moreover, the Potency in [3] is above 20.6 µM.

With `COc1ccc(Cn2c(O)c(C=NCCCn3ccnc3)c(=O)[nH]c2=O)cc1`, the results for the activity change, negative = inhibition in experiment [1] and in experiment [2] were -15.8% and -15.1%, respectively. The Potency in [3] is above 20.6 µM.

As to `Cn1c(O)c(C=NC2CCN(Cc3ccccc3)CC2)c(=O)n(C)c1=O`, the activity change, negative = inhibition in [1] is -11.6%. For the same molecule, the outcome in [15] was inactive. Also, the Potency in experiment [3] was above 20.6 µM.

With `CCCCc1nc(N2CCNCC2)c(C#N)c2c1CSC(C)(C)C2`, the activity change, negative = inhibition in experiment [1] is 3.85%. Further, the call in [15] was inactive.

`Nc1ncc(P(=S)(N2CCOCC2)N2CCOCC2)s1`: the activity change, negative = inhibition was 10.9% in experiment [1] and 4.78% in experiment [2]. Besides, in experiment [3], the Potency was above 20.6 µM.

Consider `C[C@H]1C[C@@H](C)C(=O)[C@@H]([C@H](O)CC2CC(=O)NC(=O)C2)C1`, for which the activity change, negative = inhibition in [1] was -97.3% (active); in [2], -119% (active). The result in experiment [16] and in [5] was inactive. In addition, the Potency result in experiment [17] is “inactive”.

In the case of `CC(=O)OC1N=C(c2ccccc2)c2ccccc2NC1=O` (stereo not drawn), the activity change, negative = inhibition was -8.32% in experiment [1] and 11.5% in [2]. Further, the Potency in [3] is above 20.6 µM.

Turning to `CC(C)n1cc2c3c(cccc31)[C@@H]1C[C@H](C(=O)O[C@@H](C)[C@H](C)O)CN(C)[C@H]1C2`, the activity change, negative = inhibition in [1] is 1.23% [at 38 µM]; in experiment [2], -4.79% [at 38 µM]. Further, the Potency in [3] and in experiment [4] was above 46 µM throughout. In addition, the molecule was called inactive in experiment [16], in experiment [8], in experiment [11], in experiment [12], in experiment [13] and in [14]. Also, the Potency result in experiment [18], in experiment [19] and in experiment [10] was “inactive” in each case.

As to `OCCOCC#CCN1CCOCC1`, the figures for the activity change, negative = inhibition in experiment [1] and in experiment [2] were 12.1% and -4.14%, respectively. Further, the Potency in [3] is above 20.6 µM.

In the case of `C=CCn1c(O)c(C=NCCN(C)C)c(=O)[nH]c1=O`, the activity change, negative = inhibition in experiment [1] was 1.63%; in experiment [2], -6.46%. Besides, the Potency in experiment [3] is above 20.6 µM.

For `CC1(C)CC(=O)C(C=NCCN2CCN(C(=O)Cc3ccc(F)cc3)CC2)=C(O)C1`, the activity change, negative = inhibition in experiment [1] is -0.912%. Besides, the molecule was called inactive in experiment [15]. The Potency in experiment [3] was above 20.6 µM.

(Values after PubChem BioAssay (NCATS).)
